This is an account of results in PubChem BioAssay (EPA / NIEHS).

Structures are written as SMILES. Values joined by “and” are separate entries in the source; they are usually repeats but may differ in a detail not shown here. Equal values may be shown once. Some compounds were tested as several samples or in several runs, with calls that do not always agree. Active and inactive are the calls of the source. How the source made its calls: active means hit-call score of the fitted dose curve at least 0.9, where 1 is the maximum; inactive means score below 0.9.

A short description of assay [1]: ATG_M_32_CIS: Attagene CIS-FACTORIAL HepG2 Assay for M32 Transcription Factor (Internal Marker) (AID 2282949).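 Further: background control marker of the multiplexed CIS panel rather than a real target.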 The following applies: HepG2 Attagene cis-factorial M32 reporter, mRNA; actives raise or lower the signal. In outline:
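Following 24 h chemical exposure of HepG2 cells transiently expressing cis-promoter reporter constructs, reporter transcript levels were determined by RT-PCR with fluorescent labelling and capillary electrophoresis, then fitted bidirectionally against DMSO.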

Assay [2] can be described thus: ATG_M_06_CIS: Attagene CIS-FACTORIAL HepG2 Assay for M06 Transcription Factor (Internal Marker) (AID 2282950). The following applies: HepG2 Attagene CIS-FACTORIAL M06 internal marker reporter; actives raise or lower the signal. In a few lines: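 Cells (HepG2, transiently carrying cis-driven reporter units) receive chemical for 24 h before RNA isolation. Reporter cDNA is PCR-amplified, FAM-labelled by primer extension, HpaI-digested and sized on a capillary analyser.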

Assay [3] has as its target Hypoxia-inducible factor 1-alpha (Homo sapiens) (UniProt Q16665). The assay can be described thus: ATG_HIF1a_CIS: Attagene CIS-FACTORIAL HepG2 Assay for human Hypoxia Inducible Factor 1 (HIF1A) (AID 2282951). Conditions: HepG2 Attagene cis-factorial HIF1a reporter transcription; actives raise or lower the signal. In a few lines: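 Fluorescence intensity of capillary-separated, 6-FAM-labelled reporter amplicons gives mRNA induction in HepG2 cells carrying transfected cis-promoter reporter units; cells exposed 24 h, responses fitted up or down from DMSO.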

For assay [4], the target named is Hepatocyte nuclear factor 6 (Homo sapiens) (UniProt Q9UBC0). The assay can be described thus: ATG_HNF6_CIS: Attagene CIS-FACTORIAL HepG2 Assay for human Hepatocyte Nuclear Factor 6 (HNF6) (AID 2282952). Conditions: HepG2 Attagene cis-factorial HNF6 reporter transcription; actives raise or lower the signal. In a few lines: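 HepG2 cells transiently transfected with cis-element-driven multiple reporter transcription units, dosed 24 h; reporter mRNA quantified by RT-PCR, FAM primer extension, HpaI digestion and capillary electrophoresis; bidirectional fit versus DMSO baseline.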

Assay [5] deals with Heat shock factor protein 1 (Homo sapiens) (UniProt Q00613). The assay can be described thus: ATG_HSE_CIS: Attagene CIS-FACTORIAL HepG2 Assay for human Heat Shock Transcription Factor 1 (HSE) (AID 2282953). Conditions: HepG2 HSE cis-reporter, Attagene RNA transcription; actives raise or lower the signal. In outline:
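Liver-derived HepG2 cells carry transiently introduced multiple reporter units governed by cis promoters. Reporter RNA measured 24 h post-dose through reverse transcription, PCR amplification, fluorescent labelling and capillary electrophoresis, normalised to DMSO.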

The nature of assay [6]: ATG_MRE_CIS: Attagene CIS-FACTORIAL HepG2 Assay for human Metal Responsive Element (MRE) (AID 2282954). The following applies: HepG2 MRE cis-reporter transcription, Attagene multiplex; actives raise or lower the signal. In outline: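 HepG2 cells transiently transfected with multiple cis-element reporter units measure endogenous MTF1-driven transcription. After 24 h compound exposure, reporter mRNA is quantified by RT-PCR with 6-FAM labelling, HpaI digestion and capillary electrophoresis; bidirectional fits versus DMSO.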

Assay [7] is described as follows: ATG_PBREM_CIS: Attagene CIS-FACTORIAL HepG2 Assay for human Phenobarbital-responsive Enhancer Module (PBREM) (AID 2282955). Conditions: HepG2 PBREM cis-reporter, Attagene multiplexed transcription; actives raise or lower the signal. In a few lines: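 Cells were transfected with cis-element reporter units and treated for 24 h, after which RNA was extracted and reporter transcripts measured by RT-PCR and capillary electrophoresis.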

The target in assay [8] is Paired box protein Pax-6 (Homo sapiens) (UniProt P26367). The assay can be described thus: ATG_Pax6_CIS: Attagene CIS-FACTORIAL HepG2 Assay for human Paired Box 6 (PAX6) (AID 2282956). Conditions: HepG2 CIS-FACTORIAL PAX6 reporter transcription, RNA readout; actives raise or lower the signal. In outline:
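Multiplexed cis-reporter HepG2 system; 24 h treatment; reporter mRNA read by RT-PCR/CE fluorescence; bidirectional fit vs DMSO.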

The nature of assay [9]: ATG_PXRE_CIS: Attagene CIS-FACTORIAL HepG2 Assay for human Pregnane X Receptor Element (PXRE) (AID 2282957). Conditions: HepG2 Attagene CIS-FACTORIAL PXRE reporter, mRNA; actives raise or lower the signal. In outline:
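HepG2 cells transiently transfected with cis-regulated multiple reporter transcription units; endogenous factor activity measured as reporter mRNA 24 h after dosing. RT-PCR, fluorescent primer extension, HpaI digestion, capillary electrophoresis; bidirectional fit versus DMSO baseline.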

Assay [10] is described as follows: ATG_PPRE_CIS: Attagene CIS-FACTORIAL HepG2 Assay for human Peroxisome Proliferator-activated Response Element (PPRE) (AID 2282958). Conditions: HepG2 PPRE cis-element reporter, Attagene transcription factor profiling; actives raise or lower the signal. In a few lines:
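In this cell-based multiplex, a PPRE cis element drives a reporter sequence in transiently transfected HepG2 cells. Following 24 h treatment, labeled cDNA amplicons are sized and quantified by capillary electrophoresis, with DMSO defining baseline.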

Assay [11] in a line: ATG_RORE_CIS: Attagene CIS-FACTORIAL HepG2 Assay for human RAR-related Orphan Receptor Element (RORE) (AID 2282959). The following applies: HepG2 Attagene cis-factorial RORE reporter, mRNA; actives raise or lower the signal. In a few lines: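 Endogenous factor activity at a cis response element is read as reporter transcript levels in HepG2 cells, 24 h post-dose. Transcripts are quantified by RT-PCR with capillary electrophoresis, and data fitted in both directions against DMSO.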

A short description of assay [12]: ATG_Sox_CIS: Attagene CIS-FACTORIAL HepG2 Assay for human SRY-box transcription factor (SOX) (AID 2282960). Conditions: HepG2 Attagene cis-factorial SOX reporter, mRNA; actives raise or lower the signal. In outline:
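Measures mRNA induction of a SOX1-associated reporter in HepG2 after 24 h dosing. Fluorescently labelled RT-PCR fragments are separated by capillary electrophoresis, and gain or loss relative to DMSO control is fitted.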

The target in assay [13] is Transcription factor Sp1 (Homo sapiens) (UniProt P08047). Put plainly: ATG_Sp1_CIS: Attagene CIS-FACTORIAL HepG2 Assay for human Specificity Protein 1 (Sp1) (AID 2282961). The following applies: HepG2 Sp1 cis-reporter transcription, actives raise or lower the signal. In outline:
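Cells: HepG2, transiently transfected with cis-regulated multiplexed reporters. Exposure: 24 h. Detection: reporter transcripts amplified, fluorescently labeled, restriction-digested and sized by capillary electrophoresis. Analysis: bidirectional fit relative to DMSO.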

Assay [14] in a line: ATG_SREBP_CIS: Attagene CIS-FACTORIAL HepG2 Assay for human Sterol Regulatory Element Binding (SREBP) (AID 2282962). The following applies: HepG2 Attagene cis-factorial SREBP reporter, mRNA; actives raise or lower the signal. In a few lines:
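mRNA induction of transfected cis-promoter reporters in HepG2 cells, 24 h post-dose. Detection: RT-PCR with 6-FAM-labelled products, HpaI digest, capillary electrophoresis. DMSO served as negative control and baseline.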

The target in assay [15] is Signal transducer and activator of transcription 3 (Homo sapiens) (UniProt P40763). The assay can be described thus: ATG_STAT3_CIS: Attagene CIS-FACTORIAL HepG2 Assay for human Signal Transducer and Activator of Transcription 3 (STAT3) (AID 2282963). The following applies: HepG2, Attagene cis-factorial STAT3 reporter transcription; actives raise or lower the signal. In outline: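 HepG2 cells transiently transfected with cis-element-driven multiple reporter transcription units; after 24 h chemical exposure, reporter mRNA measured by RT-PCR, 6-FAM primer-extension labelling, HpaI digestion and capillary electrophoresis. Bidirectional fitting versus DMSO baseline.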

A short description of assay [16]: ATG_TA_CIS: Attagene CIS-FACTORIAL HepG2 Assay for human TA Basal Promoter (AID 2282964). The following applies: HepG2 Attagene CIS-factorial TA basal promoter reporter; actives raise or lower the signal. In outline: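 Background internal-marker endpoint from a 52-component HepG2 cis-reporter panel. Cells treated 24 h; reporter transcripts quantified via RT-PCR and CE fluorescence against DMSO baseline.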

A short description of assay [17]: ATG_TCF_b_cat_CIS: Attagene CIS-FACTORIAL HepG2 Assay for human T-Cell-Factor with beta-catenin (TCF/b-cat) (AID 2282965). The following applies: HepG2 TCF/beta-catenin cis-reporter transcription, actives raise or lower the signal. In outline:
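HepG2 cells transiently transfected with multiple cis-promoter-regulated reporter transcription units, so endogenous transcription factor activity is measured. Reporter mRNA read 24 hours after dosing by RT-PCR, fluorescent labelling and capillary electrophoresis; bidirectional fitting against DMSO.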

Assay [18] is described as follows: ATG_TAL_CIS: Attagene CIS-FACTORIAL HepG2 Assay for human TAL Basal Promoter (AID 2282966).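 Further: background control endpoint measuring basal TAL promoter reporter mRNA not a specific factor.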 Conditions: HepG2 Attagene cis-factorial TAL promoter reporter; actives raise or lower the signal. In outline: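 HepG2 cells were transiently transfected with promoter-driven multiplexed reporter units and dosed for 24 h. Reporter mRNA was measured by RT-PCR with capillary electrophoresis fluorescence; bidirectional fits used DMSO as baseline, serving as a background control.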

The nature of assay [19]: ATG_VDRE_CIS: Attagene CIS-FACTORIAL HepG2 Assay for human Vitamin D Receptor Element (VDRE) (AID 2282968). Conditions: HepG2 VDRE cis-reporter transcription, actives raise or lower the signal. In outline: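 HepG2 cells transiently transfected with cis-element reporter units, dosed 24 h; reporter mRNA measured by RT-PCR, 6-FAM labeling, HpaI digestion and capillary electrophoresis. Activity fitted bidirectionally against DMSO baseline.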

The nature of assay [20]: ATG_TGFb_CIS: Attagene CIS-FACTORIAL HepG2 Assay for human Transforming Growth Factor (TGF) (AID 2282967). The following applies: HepG2 Attagene CIS TGFb reporter, mRNA transcription; actives raise or lower the signal. In a few lines:
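Liver HepG2 line, cis-factorial reporter panel, 24 h dosing. Quantitation: RT-PCR products labeled with 6-FAM, cut with HpaI, resolved by capillary electrophoresis; DMSO-referenced bidirectional analysis.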

Chain of Paired box protein Pax-6 (Homo sapiens) (P26367 whole entry, looked up): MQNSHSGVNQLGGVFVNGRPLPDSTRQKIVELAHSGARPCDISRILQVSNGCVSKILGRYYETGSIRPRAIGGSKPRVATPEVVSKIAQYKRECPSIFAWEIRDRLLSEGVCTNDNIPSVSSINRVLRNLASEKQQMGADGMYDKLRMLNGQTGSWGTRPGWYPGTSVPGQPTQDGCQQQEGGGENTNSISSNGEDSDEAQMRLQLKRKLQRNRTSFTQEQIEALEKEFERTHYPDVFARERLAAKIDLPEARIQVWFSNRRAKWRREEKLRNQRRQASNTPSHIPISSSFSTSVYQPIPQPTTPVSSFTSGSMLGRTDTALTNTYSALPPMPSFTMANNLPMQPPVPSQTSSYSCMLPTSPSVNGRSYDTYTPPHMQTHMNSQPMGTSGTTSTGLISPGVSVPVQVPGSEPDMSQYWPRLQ
Chain of Hypoxia-inducible factor 1-alpha (Homo sapiens) (Q16665 whole entry, looked up): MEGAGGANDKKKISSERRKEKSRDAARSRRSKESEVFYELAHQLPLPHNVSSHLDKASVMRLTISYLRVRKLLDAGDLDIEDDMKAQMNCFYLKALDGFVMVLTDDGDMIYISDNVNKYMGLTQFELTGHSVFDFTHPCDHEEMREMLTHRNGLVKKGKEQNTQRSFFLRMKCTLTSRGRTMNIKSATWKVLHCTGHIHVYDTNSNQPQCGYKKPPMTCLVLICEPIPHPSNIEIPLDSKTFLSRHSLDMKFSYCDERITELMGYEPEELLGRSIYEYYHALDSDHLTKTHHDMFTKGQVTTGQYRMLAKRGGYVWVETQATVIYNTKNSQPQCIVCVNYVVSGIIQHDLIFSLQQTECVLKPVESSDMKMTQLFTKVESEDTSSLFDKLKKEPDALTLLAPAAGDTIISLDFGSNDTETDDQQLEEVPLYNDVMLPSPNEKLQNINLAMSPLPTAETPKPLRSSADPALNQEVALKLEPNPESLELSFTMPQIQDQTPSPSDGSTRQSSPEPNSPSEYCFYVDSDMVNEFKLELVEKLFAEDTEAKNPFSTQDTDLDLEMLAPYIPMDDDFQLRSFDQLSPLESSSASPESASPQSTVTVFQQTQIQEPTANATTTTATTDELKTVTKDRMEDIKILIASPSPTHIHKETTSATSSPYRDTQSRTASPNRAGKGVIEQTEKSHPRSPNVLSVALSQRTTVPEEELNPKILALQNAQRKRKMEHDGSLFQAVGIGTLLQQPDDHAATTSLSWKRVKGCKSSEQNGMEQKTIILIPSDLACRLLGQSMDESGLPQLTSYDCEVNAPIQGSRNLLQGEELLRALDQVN
Chain of Heat shock factor protein 1 (Homo sapiens) (Q00613 whole entry, looked up): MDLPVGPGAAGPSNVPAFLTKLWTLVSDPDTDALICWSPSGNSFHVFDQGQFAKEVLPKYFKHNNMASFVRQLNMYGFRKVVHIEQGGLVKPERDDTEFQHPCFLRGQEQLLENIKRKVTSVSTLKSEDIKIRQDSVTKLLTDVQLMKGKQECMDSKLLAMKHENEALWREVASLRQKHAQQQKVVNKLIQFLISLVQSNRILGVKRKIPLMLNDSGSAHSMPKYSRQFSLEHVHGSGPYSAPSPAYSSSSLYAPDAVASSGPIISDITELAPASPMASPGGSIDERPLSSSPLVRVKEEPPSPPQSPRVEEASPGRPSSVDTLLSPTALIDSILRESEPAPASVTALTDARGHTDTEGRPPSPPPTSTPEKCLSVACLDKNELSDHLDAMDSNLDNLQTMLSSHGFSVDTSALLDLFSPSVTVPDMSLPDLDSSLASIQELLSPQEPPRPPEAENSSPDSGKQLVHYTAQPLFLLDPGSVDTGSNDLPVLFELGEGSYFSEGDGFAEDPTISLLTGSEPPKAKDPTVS
Chain of Transcription factor Sp1 (Homo sapiens) (P08047 whole entry, looked up): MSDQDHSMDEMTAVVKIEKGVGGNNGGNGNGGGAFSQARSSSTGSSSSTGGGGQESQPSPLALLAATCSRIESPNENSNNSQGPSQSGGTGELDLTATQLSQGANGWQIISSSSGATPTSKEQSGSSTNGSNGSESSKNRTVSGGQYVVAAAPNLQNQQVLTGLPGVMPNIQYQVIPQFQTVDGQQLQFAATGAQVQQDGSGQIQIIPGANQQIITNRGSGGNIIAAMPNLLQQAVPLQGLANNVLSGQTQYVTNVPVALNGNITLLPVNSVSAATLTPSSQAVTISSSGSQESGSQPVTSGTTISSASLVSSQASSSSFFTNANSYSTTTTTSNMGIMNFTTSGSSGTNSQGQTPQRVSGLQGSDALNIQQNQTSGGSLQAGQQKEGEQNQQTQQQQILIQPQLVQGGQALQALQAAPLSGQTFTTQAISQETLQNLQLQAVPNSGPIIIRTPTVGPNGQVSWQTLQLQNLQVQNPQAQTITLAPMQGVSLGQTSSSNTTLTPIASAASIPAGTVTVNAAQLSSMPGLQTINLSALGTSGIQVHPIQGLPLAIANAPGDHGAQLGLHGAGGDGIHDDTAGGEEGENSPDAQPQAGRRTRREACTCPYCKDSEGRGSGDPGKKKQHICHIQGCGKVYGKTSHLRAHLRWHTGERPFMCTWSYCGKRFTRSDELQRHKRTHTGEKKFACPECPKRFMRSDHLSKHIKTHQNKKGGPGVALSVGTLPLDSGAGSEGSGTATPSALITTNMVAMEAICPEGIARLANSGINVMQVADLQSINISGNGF
Chain of Hepatocyte nuclear factor 6 (Homo sapiens) (Q9UBC0 whole entry, looked up): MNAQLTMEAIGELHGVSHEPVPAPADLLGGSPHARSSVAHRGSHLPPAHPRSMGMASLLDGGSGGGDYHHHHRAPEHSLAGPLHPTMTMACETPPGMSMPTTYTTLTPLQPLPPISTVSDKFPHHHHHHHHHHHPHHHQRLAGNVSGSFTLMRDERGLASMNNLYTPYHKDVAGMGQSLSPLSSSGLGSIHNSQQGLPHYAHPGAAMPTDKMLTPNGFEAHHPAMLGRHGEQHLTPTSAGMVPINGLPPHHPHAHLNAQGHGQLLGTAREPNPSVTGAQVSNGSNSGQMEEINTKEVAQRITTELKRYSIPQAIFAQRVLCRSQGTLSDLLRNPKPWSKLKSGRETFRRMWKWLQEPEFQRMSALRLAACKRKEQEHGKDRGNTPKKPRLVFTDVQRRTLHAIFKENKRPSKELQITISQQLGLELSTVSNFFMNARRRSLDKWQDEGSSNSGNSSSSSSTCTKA
Chain of Signal transducer and activator of transcription 3 (Homo sapiens) (P40763 whole entry, looked up): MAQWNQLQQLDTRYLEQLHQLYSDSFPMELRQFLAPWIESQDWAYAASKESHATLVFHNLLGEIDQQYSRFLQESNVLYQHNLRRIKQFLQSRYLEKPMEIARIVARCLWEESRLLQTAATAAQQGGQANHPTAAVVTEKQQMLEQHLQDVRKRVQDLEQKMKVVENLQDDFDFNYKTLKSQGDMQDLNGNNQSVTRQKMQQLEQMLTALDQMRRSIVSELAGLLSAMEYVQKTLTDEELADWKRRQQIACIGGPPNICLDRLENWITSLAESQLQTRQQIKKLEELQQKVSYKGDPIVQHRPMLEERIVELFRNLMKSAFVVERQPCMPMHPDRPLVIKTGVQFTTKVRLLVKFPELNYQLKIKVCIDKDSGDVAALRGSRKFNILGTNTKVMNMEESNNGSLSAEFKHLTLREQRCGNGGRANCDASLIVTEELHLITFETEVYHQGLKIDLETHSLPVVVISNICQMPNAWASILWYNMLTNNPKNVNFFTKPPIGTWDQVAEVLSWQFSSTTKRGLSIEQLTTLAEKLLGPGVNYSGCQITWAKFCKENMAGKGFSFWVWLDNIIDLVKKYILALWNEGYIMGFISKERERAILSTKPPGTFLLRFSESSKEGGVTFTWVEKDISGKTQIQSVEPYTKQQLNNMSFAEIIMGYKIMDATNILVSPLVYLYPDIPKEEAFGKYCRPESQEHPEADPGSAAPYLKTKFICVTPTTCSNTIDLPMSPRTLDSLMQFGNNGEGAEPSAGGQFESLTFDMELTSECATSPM

Turning to `COCCl`, the result in assay [1], in [2], in assay [3], in assay [4], in [5] and in assay [6] was inactive. The result in assay [7], in assay [8], in [9], in [10], in assay [11] and in [12] was inactive. Moreover, the compound was called inactive in assay [13], in [14], in [15], in [16], in assay [17] and in [18]. Moreover, in [19], the outcome was inactive.

Consider `Clc1cccc(Cl)c1`, for which the compound was called inactive in assay [1], in assay [2], in assay [3], in assay [4], in assay [5] and in assay [6]. In addition, the result in assay [7], in assay [8], in [9], in assay [10], in assay [11] and in assay [12] was inactive. Besides, the result in assay [13], in assay [14], in [15], in assay [16], in [18] and in assay [20] was inactive. For the same compound, the outcome in [19] was inactive.

Consider `O=c1oc2ccccc2c(O)c1C(CC(O)c1ccc(-c2ccc(Br)cc2)cc1)c1ccccc1` (configuration not stated), for which the outcome in assay [1], in [2], in assay [3], in assay [4], in [7] and in [11] was inactive. Moreover, the result in assay [12], in assay [13], in [14], in assay [15], in [16] and in assay [18] was inactive. Moreover, the outcome in assay [20] was inactive. Further, the AC50 was 14.6 µM (active) in assay [3]; 48.7 µM (active) and 59.6 µM (active) in assay [5]; 40.3 µM (active) and 31.9 µM (active) in assay [6]; 31.7 µM (active) in assay [7]; 46.5 µM (active) and 31.9 µM (active) in assay [8]; 8.03 µM (active) and 7.59 µM (active) in assay [9]. The AC50 is 10.8 µM (active) and 227 nM (active) in assay [10]; 14.4 µM (active) in assay [13]; 8.18 µM (active) in assay [14]; 13.7 µM (active) in assay [16]; 21.1 µM (active) and 11.5 µM (active) in assay [17]; 41.7 µM (active) in assay [18]. Moreover, the half-maximal activity concentration (AC50) in assay [19] is 22.4 µM (active) and 8.54 µM (active).

On to `C=CCN=C=S`, for which the compound was called inactive in [1], in [2], in assay [3], in assay [4], in assay [5] and in [6]. Besides, the result in assay [7], in [8], in [9], in assay [10], in assay [11] and in assay [12] was inactive. Moreover, the compound was classed as inactive in assay [13], in assay [14], in [15], in [16], in assay [17] and in [18]. The outcome in assay [20] and in [19] was inactive.

Consider `OC(c1ccc(Cl)cc1)(c1ccc(Cl)cc1)c1cccnc1`, for which the outcome in assay [1], in [2], in assay [3], in assay [4], in [5] and in assay [6] was inactive. Also, the outcome in assay [7], in assay [8], in [10], in assay [11], in [12] and in assay [13] was inactive. Further, the result in assay [14], in assay [15], in assay [16], in assay [17], in assay [18] and in assay [20] was inactive. Further, in [19], the compound was called inactive. Besides, the half-maximal activity concentration (AC50) in assay [9] is 1.89 µM (active).

`ClCCCCl`: the compound was called inactive in [1], in assay [2], in assay [3], in [4], in [5] and in assay [6]. The result in [7], in assay [8], in [9], in assay [10], in assay [11] and in [12] was inactive. Besides, the result in [13], in assay [14], in assay [15], in assay [16], in [18] and in [19] was inactive.
